# Experimental data taken from PubChem BioAssay (NCATS).
# Results filed as inconclusive are left out. Entries that show only a call come without a potency. Activity calls are given as the source filed them. Calls follow the shape of the dose curve; as a rule, active = well fitted inhibition curve with a large enough effect; inconclusive = small, poorly fitted or top-dose-only effect; inactive = no such curve, though single readings can be large or run the other way. Non-standard residues stand in square brackets, D forms with d. Residues, ends and D or L forms follow the SMILES beside them. *: point of attachment. Sta = CC(C)C[C@H](N)[C@@H](O)CC(=O)O; Isovaleryl = CC(C)CC(=O)*
# Assay: qHTS Screen of the MIPE 4.0 Collection Against Ewings Sarcoma (TC32) (AID 1259256); also: nearly all actives have a fitted effect of over 45% in size
# Settings: TC32 Ewing sarcoma viability, CellTiter-Glo, 48 h; series mostly up to 45.8 µM
# Text: There is a large unmet medical need for treatments for Ewing sarcoma, a pediatric sarcoma. We sought to identify compounds that inhibited Ewing sarcoma cells in vitro with the goal to then test promising drugs in two drug combinations in vitro to look for synergistic drug combinations. Promising combinations would then proceed to additional validation, including in vivo testing.
# Using the NCATS developed oncology compound library called the Mechanism of Interrogation Plate (MIPE), four Ewing sarcoma cell lines were evaluated (TC32, TC71, RDES, EW8). Compounds, in a 12-point titration series, were incubated with cells for 48 hours and the read out was cell viability (CellTiter-Glo from Promega). These initial experiments were used to select appropriate concentrations of each single agent for subsequent two-drug matrix combinations such that the concentrations in the matrices would span both activity and non-activity.
# Cells, in the log phase of growth, were seeded in 5 uL of RPMI plus 5% FBS, […] L-glutamine, 100 U/ml penicillin and 100 ug/ml streptomycin into 1536-well solid-bottom white tissue culture treated Greiner Bio One Plates (789173-F) using a MultiDrop Combi (Thermofisher Scientific) dispenser and a small sterile cassette. One column was media alone to be used as a :"no cells" control. The plates were then covered with sterilized stainless steel gasketed lids from Kalypsys. After allowing cells to attach for 4 hours, 23 nL of test compound or control (negative control DMSO and positive control 9.2 uM Bortezomib-final) were added from a 1536-well polypropylene compound source plate to each well using a 1536 head pin tool from Kalypsys. Cells were then incubated for 48 hours at 37C, 95% relative humidity and 5% CO2. After 48 hours, plates were removed from the incubator and 3 uL of CellTiter-Glo (Promega) was added using an Aurora Flying Reagent Dispenser Bioraptor. Plates were incubated at room temperature for 10 minutes prior to reading the luminescence on the Viewlux (PerkinElmer). The relative luciferase units are used to calculate the percent activity using the activity of DMSO in the cells and no cells columns for normalization of no inhibition and full inhibition respectively.
# Potency is read from the fitted curve at half-maximal effect.
row,SMILES,Potency
1,CN(C)CCc1c[nH]c2ccc(Cn3cncn3)cc12,inactive
2,Nc1nc(Cl)nc2c1ncn2[C@H]1C[C@H](O)[C@@H](CO)O1,0.296 µM (active)
3,NNc1nncc2ccccc12,inactive
4,CCCCCCCCCCCCCCCCCCCCCCO,inactive
5,CC1=C(C(=O)O)N2C(=O)[C@@H](NC(=O)[C@H](N)C3=CCC=CC3)[C@H]2SC1,inactive
6,CC[C@]1(O)C[C@H]2CN(CCc3c([nH]c4ccccc34)[C@@](C(=O)OC)(c3cc4c(cc3OC)N(C=O)[C@H]3[C@@](O)(C(=O)OC)[C@H](OC(C)=O)[C@]5(CC)C=CCN6CC[C@]43[C@@H]65)C2)C1,inactive
7,c1ccc2[nH]c(-c3cscn3)nc2c1,inactive
8,CC1(C)NC(=O)N(c2ccc([N+](=O)[O-])c(C(F)(F)F)c2)C1=O,inactive
9,O=C(O)c1cc(=O)c2c(OCC(O)COc3cccc4oc(C(=O)O)cc(=O)c34)cccc2o1,inactive
10,C[C@H](Cc1ccc(O)c(O)c1)[C@@H](C)Cc1ccc(O)c(O)c1,13.2 µM (active)
11,COc1cc2c(N3CCN(C(=O)Nc4ccc(OC(C)C)cc4)CC3)ncnc2cc1OCCCN1CCCCC1,18.7 µM (active)
12,O=c1c(O)c(-c2cc(O)c(O)c(O)c2)oc2cc(O)cc(O)c12,inactive
13,O=C(O)c1cn(-c2ccc(F)cc2)c2cc(N3CCNCC3)c(F)cc2c1=O,inactive
14,Cc1c(OCC(F)(F)F)ccnc1CS(=O)c1nc2ccccc2[nH]1 (stereo not given),inactive
15,Cc1ccc(Nc2nccc(N(C)c3ccc4c(C)n(C)nc4c3)n2)cc1S(N)(=O)=O,inactive
16,Cc1cc(C2CCCCC2)n(O)c(=O)c1,2.64 µM (active)
17,Nc1ccn([C@@H]2O[C@H](CO)[C@@H](O)C2O)c(=O)n1 (stereo not given in full),inactive
18,CNC[C@H](O)c1ccc(O)c(O)c1,38.2 µM (active)
19,COC1=C(OC)C(=O)C(CCCCCCCCCCO)=C(C)C1=O,26.4 µM (active)
20,COc1ccccc1N1CCN(CCN(C(=O)C2CCCCC2)c2ccccn2)CC1,inactive

row,SMILES,Potency
1,O=Nc1c(-c2c(O)[nH]c3cc(Br)ccc23)[nH]c2ccccc12,4.18 µM (active)
2,O=C(NOCC1CC1)c1ccc(F)c(F)c1Nc1ccc(I)cc1Cl,16.6 µM (active)
3,CCc1nc(N)nc(N)c1-c1ccc(Cl)cc1,2.64 µM (active)
4,C[C@]12CCC(=O)C=C1CC[C@@H]1[C@H]2[C@@H](O)C[C@@]2(C)[C@H]1CC[C@]2(O)C(=O)CO,inactive
5,CCOC(=O)c1c(C)n(C)c2ccc(O)cc12,inactive
6,CC(C)CC(=O)N[C@H](C(=O)N[C@H](C(=O)N[C@@H](CC(C)C)[C@@H](O)CC(=O)N[C@@H](C)C(=O)N[C@@H](CC(C)C)[C@@H](O)CC(=O)O)C(C)C)C(C)C (Isovaleryl-VV[Sta]A[Sta]-OH),inactive
7,O=C(O)c1cccc(-c2noc(-c3ccccc3F)n2)c1,inactive
8,O=c1oc2cc(O)ccc2s1,20.9 µM (active)
9,COCCCOc1ccnc(CS(=O)c2nc3ccccc3[nH]2)c1C (stereo not given),8.33 µM (active)
10,c1cnc2cc3c(cc2n1)C1CNCC3C1,inactive
11,N[C@@H](Cc1cc(I)c(Oc2cc(I)c(O)c(I)c2)c(I)c1)C(=O)O,3.72 µM (active)
12,Cc1cc2c(s1)Nc1ccccc1N=C2N1CCN(C)CC1,inactive
13,O=P(O)(O)C(O)(Cn1ccnc1)P(=O)(O)O,inactive
14,CN(C)CCCC1(c2ccc(F)cc2)OCc2cc(C#N)ccc21 (stereo not given),16.6 µM (active)
15,CCCCc1ccc2nc(NC(=O)OC)[nH]c2c1,inactive
16,CC(=O)O[C@H]1C(=O)[C@@]2(C)C([C@H](OC(=O)c3ccccc3)[C@]3(O)C[C@H](OC(=O)[C@H](O)[C@@H](NC(=O)c4ccccc4)c4ccccc4)C(C)=C1C3(C)C)[C@]1(OC(C)=O)CO[C@@H]1C[C@@H]2O (stereo not given in full),inactive
17,CC(C)[N+]1(C)[C@@H]2CC[C@H]1CC(OC(=O)C(CO)c1ccccc1)C2 (stereo not given in full),inactive
18,Cc1cc(Cl)ccc1OCCCC(=O)NO,11.8 µM (active)
19,C[Se]CCC(N)C(=O)O (stereo not given),inactive
20,O=C(NC(Cc1cc(=O)[nH]c2ccccc12)C(=O)O)c1ccc(Cl)cc1 (stereo not given),inactive
